Compound activity from PubChem BioAssay.
Pf growth 48h = inhibits P. falciparum growth in the first generation, 48 h. Potency, µM (series often up to 28.7 µM), for the others: at the highest dose activity change, negative = inhibition, hits mostly inhibitors. P. falciparum luciferase growth in erythrocytes, 48 h. 310,000 tested, 5.9% active. AID 504832; also: potency is read from the fitted curve at half-maximal effect; % is scaled to controls: 0 for no effect and ±100 for the full control effect
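Cell-based growth assay: transgenic P. falciparum expressing firefly luciferase, cultured in red cells within RPMI 1640 containing 0.5% w/v Albumax, 24 mM bicarbonate and gentamycin. A drop in luciferase activity indicates inhibition.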
CHX counter = affects cycloheximide protein synthesis inhibition readout, counter-screen; cell reporter, cycloheximide protein synthesis inhibition counterscreen; 300,000 tested, 12% active; max response, %; in the data active = max response mostly above about 13%, no sharp cut-off; inactive = mostly below about 14%; also: read at 38.3 µM for the half of the compounds with a filed dose; 0% is about no effect
Shiga toxin inh = Shiga toxin inhibition; AID 2315; 290,000 tested, 9.2% active; inhibition, % at 38.7 µM; Vero cells, Shiga toxin protein synthesis inhibition reporter; in the data active = inhibition mostly above about 28%, no sharp cut-off; inactive = mostly below about 43%; also: 0% is about no effect
Pf growth 96h = inhibits malaria parasite growth, 96 h. 320,000 tested, 6.9% active. Potency, µM (top dose mostly 28.7 µM), for the others: at the highest dose activity change, negative = inhibition, usual class: inhibitors. AID 504834. P. falciparum luciferase reporter growth, 96 h; also: potency is read from the fitted curve at half-maximal effect; % is scaled to controls: 0 for no effect and ±100 for the full control effect
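Two-generation exposure (96 h) targets delayed-death phenotype. Reporter parasites carrying integrated firefly luciferase, in red cells at 2% hematocrit and 0.05% parasitemia final, kept at 37 C, 5% CO2; luminescence loss indicates inhibition.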
NS1 inh = inhibitors of influenza NS1 protein function. Potency, µM (highest dose often 46.1 µM), for the others: top-dose activity, positive = more growth. 270,000 tested, 0.4% active; calls by dose curve; also: potency is read from the fitted curve at half-maximal effect; actives are rising curves; nearly all actives have a fitted effect of over 50% in size
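In this qHTS, NS1 from influenza A is expressed in budding yeast, where it slows growth. Cells are switched from glucose to 2% galactose medium (pH 6.0, -URA), treated with compound, and growth recovery is read at OD600.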
Sm TGR block = S. mansoni TGR enzyme inhibition; Q962Y6; purified TGR, DTNB reduction, TNB absorbance 405 nm; Potency, µM (titrated, usually from 114 µM), inactives show at the highest dose activity change, negative = inhibition, hits mostly inhibitors; 360,000 tested, 3% active; AID 485364; also: potency is read from the fitted curve at half-maximal effect; % is scaled to controls: 0 for no effect and ±100 for the full control effect; nearly all actives have a fitted effect of over 60% in size
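Kinetic colorimetric format: TGR-catalysed, NADPH-driven DTNB reduction monitored via TNB absorbance. Enzyme dispensed at 20 nM; compound exposure 15 min at room temperature before reaction start.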
Starred values were filed as active, the others as inactive; i = inactive; u = inconclusive; x = no result given; + = active, no number; [ ] = dose if it differs, or a comment. Hits are enriched below; roughly 21% of the tested compounds scored in any of these assays. Unless noted, calls follow the shape of the dose curve; as a rule, active = well fitted curve in the direction sought with a large enough effect; inconclusive = small, poorly fitted or top-dose-only effect, or another doubt; inactive = no such curve, though single readings can be large; an effect the other way counts as inactive or inconclusive.

SMILES | Pf growth 48h | CHX counter | Shiga toxin inh | Pf growth 96h | NS1 inh | Sm TGR block
Cc1cc(C)cc(NC(=O)CN2C(=O)c3ccccc3Sc3ncccc32)c1 | x | x | x | x | x | 6.0%
Nc1nc(Cl)nc2c1ncn2[C@@H]1O[C@H](CO)[C@@H](O)[C@H]1O | u | -3.2 | -13.9 | 6.57µM* | -3.2% | 8.0%
Cc1ccc(CNC(=O)CCC2CCCN(C(=O)c3ccc4c(c3)OCO4)C2)o1 (configuration not stated) | -8.2% | 12.0 | 12.8 | 20.1% | 1.1% | 14.1µM*
CCOc1ccc(CN2CCN(CC3=Cc4cccc(OC)c4OC3)CC2CCO)cc1 (configuration not stated) | 10.4µM* | -3.1 | -25.7 | u | -1.2% | -11.3%[57.1 µM]
O=C(N/N=C/c1c(Cl)[nH]c2ccccc12)c1ccc2c(c1)OCCO2 | 50.9% | 55.1* | 60.4* | 127.3% | -8.5% | -9.9%
O=C(N=Nc1c(O)[nH]c2ccccc12)c1cccs1 | i | 39.0* | 107.1* | -23.9% | x | -1.9%
CCCCn1c(N)c(N(CCOC)C(=O)COC(=O)COc2ccc(CC)cc2)c(=O)[nH]c1=O | u | x | x | 22.5% | x | -3.6%
COc1cc(NC(=O)COc2cc(O)c3c(c2)OC(C)(C)CC3=O)cc(OC)c1 | -22.9% | 6.7 | 3.2 | u | -7.2% | -20.4%
O=C(Oc1ccc(N2C(=O)C3C4CCC(C4)C3C2=O)cc1)c1ccco1 (configuration not stated) | -19.6% | 0.8 | -9.4 | 1.4% | 3.3% | -2.6%
COc1ccc(CCN2CCC(CNC(=O)c3cnn(-c4ccc(C)cc4)c3C3CCN(C(=O)OC(C)(C)C)CC3)CC2)cc1 | x | x | x | x | x | -4.0%
O=C(NC(=O)c1ccccc1O)c1ccc2c(c1)CCO2 | u | 11.1 | -20.8 | -23.2% | 1.0% | 3.3%
O=C(CCCCCNC(=O)c1ccccc1)N/N=C/c1ccccc1O | 6.9% | 25.1* | 25.3 | 25.0% | 4.0% | 0.1%
CN(C)S(=O)(=O)c1ccc(N2CCCC2)c(C(=O)Nc2nc(-c3cc(F)ccc3F)cs2)c1 | -14.9% | -1.8 | 19.3 | u | 24.4% | -7.6%
Cc1ccc(Nc2ncnc3sccc23)c(C)c1 | 22.5% | 15.0* | 62.1* | 53.0% | -30.0% | 5.6%
COc1cc2ccccc2cc1C(=O)Nc1sc2c(c1C(N)=O)CCN(C(C)C)C2 | 8.28µM* | -1.5 | -10.2 | 5.86µM* | -37.6% | -0.5%
O=C(CN1C(=O)/C(=C\c2cccs2)SC1=S)Nc1cccc(C(=O)O)c1 | -20.8% | 11.4 | 52.7* | u | 4.0% | 1.1%
CCOc1ccc(CNC(=O)CCC(=O)N2CC(C)Sc3ccccc32)cc1 (configuration not stated) | x | x | x | x | x | 8.4%
CCn1c(SCC(=O)C(C)(C)C)nnc1-c1cnccn1 | -25.2% | -1.0 | 1.2 | 8.0% | -2.9% | -1.4%
COc1nnc(-c2ccccc2)s1 | 16.8% | 15.4 | 41.2* | 13.2% | 7.7% | 2.2%
CCCCc1ccc(NC(=O)NCc2ccccn2)cc1 | 16.2% | 14.5* | 47.6 | u | 6.7% | -16.1%
CCc1nnc(N2C(=O)c3ccc(Oc4ccc([N+](=O)[O-])cc4)cc3C2=O)s1 | 10.3% | 1.5 | 14.9 | 42.6% | 2.2% | -10.6%
Cc1cccc(OCC(=O)Nc2ccccc2N2CCCCC2)c1C | 11.7µM* | x | x | 1.85µM* | x | 12.9%
CCc1ccc(S(=O)(=O)c2nnn3c2nc(Nc2cc(OC)cc(OC)c2)c2cc(Cl)ccc23)cc1 | x | x | x | x | x | 5.8%
Cc1ccc(-n2ncc3c(NCCCN4CCOCC4)ncnc32)cc1C | x | x | x | x | x | 43.3%
Cc1cccc(N(C(=O)c2snc(C(N)=O)c2N)C(C(=O)NCC2CCCO2)c2ccc(N(C)C)cc2)c1C (configuration not stated) | u | -3.9 | 12.3 | 7.38µM* | 2.8% | 7.4%
CC[C@@H](C)C(NC(=O)OC(C)(C)C)c1cn([C@@H](Cc2cc3ccccc3[nH]2)C(=O)N2CCN(C(=O)OC(C)(C)C)CC2)nn1 (some centres not stated) | u | 0.7 | -11.8 | 3.7µM* | 5.3% | -18.2%
COc1ccc(CNC(=O)CC2N=C3c4ccccc4N=C(SCC(=O)Nc4ccc(C(C)C)cc4)N3C2=O)cc1 (configuration not stated) | x | x | x | x | x | 6.5%
